Test [1] can be described thus: ATG_XTT_Cytotoxicity: Cytotoxicity Assessment in the Attagene TRANS-FACTORIAL HepG2 Assay (AID 2283584).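 For AC50: XTT signal for cell number as viability in transfected HepG2 cells; cells exposed to compound for 24 h before reading; active means loss of viability signal versus DMSO baseline.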 The method, boiled down: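 24 h chemical exposure of reporter-transfected HepG2; XTT signal loss vs DMSO indicates cytotoxicity.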
Test [2] can be described thus: TOX21_p53_BLA_p2_viability: Viability Assessment in the Tox21 HCT-116 p53 Agonism Beta-lactamase Assay, Phase 2 (AID 2283591).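 Note: compound exposure lasted 16 h at 37 °C; actives lower the ATP signal meaning cytotoxicity.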 The method, boiled down:
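Cytotoxicity readout: CellTiter-Glo ATP luminescence, 30 min at room temperature, after the beta-lactamase read. Cells were HCT116 exposed 16 h at 37C to compounds pin-transferred at 217-fold dilution from DMSO stocks.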

Test [3] deals with Cellular tumor antigen p53 (Homo sapiens) (UniProt P04637). Briefly: TOX21_p53_BLA_p2_ratio: Tox21 HCT-116 p53 Agonism Beta-lactamase Assay, Ratio, Phase 2 (AID 2283592). The procedure, abridged: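 Human colon HCT116 cells with an inducible p53 beta-lactamase reporter are exposed to test chemicals for 16 h at 37C. Reporter induction is read as the 460/530 nm emission ratio after CCF4-AM loading, normalized to DMSO.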
Cellular tumor antigen p53 (Homo sapiens), sequence (P04637 whole entry, looked up): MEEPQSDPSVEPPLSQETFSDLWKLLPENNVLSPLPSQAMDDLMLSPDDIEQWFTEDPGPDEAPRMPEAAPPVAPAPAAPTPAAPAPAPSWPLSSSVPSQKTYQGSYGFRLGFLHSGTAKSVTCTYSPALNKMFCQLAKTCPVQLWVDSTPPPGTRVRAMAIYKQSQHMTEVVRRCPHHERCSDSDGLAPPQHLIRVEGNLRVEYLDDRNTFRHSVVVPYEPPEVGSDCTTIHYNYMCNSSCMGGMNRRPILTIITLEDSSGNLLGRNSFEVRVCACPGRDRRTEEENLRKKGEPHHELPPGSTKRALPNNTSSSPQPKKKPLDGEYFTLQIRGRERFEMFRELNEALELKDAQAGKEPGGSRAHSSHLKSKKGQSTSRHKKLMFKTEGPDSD

The target is the same in test [4]. Briefly: TOX21_p53_BLA_p3_ratio: Tox21 HCT-116 p53 Agonism Beta-lactamase Assay, Ratio, Phase 3 (AID 2283596). The method, boiled down:
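HCT116 p53-bla cells (4000/well) given compound in DMSO (217-fold dilution) after 5 h, incubated 16 h at 37C. CCF4-AM substrate 2 h at room temperature; 460/530 nm emission ratio, gain fitted against DMSO.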

Test [5] is described as follows: TOX21_p53_BLA_p4_viability: Viability Assessment in the Tox21 HCT-116 p53 Agonism Beta-lactamase Assay, Phase 4 (AID 2283597).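 Note: hits lower the luminescence signal meaning cytotoxicity.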 The method, boiled down: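 Luminescent ATP readout (CellTiter-Glo, 30 min, room temperature) in the same wells as the p53 bla ratio. HCT116 cells were treated for 16 h at 37C with DMSO-dissolved compounds.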
In test [6] the target is Cellular tumor antigen p53 (Homo sapiens) (UniProt P04637). The experiment in a line: TOX21_p53_BLA_p5_ratio: Tox21 HCT-116 p53 Agonism Beta-lactamase Assay, Ratio, Phase 5 (AID 2283599). The procedure, abridged: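 Beta-lactamase reporter ratio (blue 460 nm over green 530 nm, 405 nm excitation) after 2 h CCF4-AM loading, in HCT-116 cells exposed 16 h at 37 C to compounds pinned at 217-fold dilution. Increases relative to DMSO baseline scored.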

Test [7] in a line: TOX21_p53_BLA_p5_viability: Viability Assessment in the Tox21 HCT-116 p53 Agonism Beta-lactamase Assay, Phase 5 (AID 2283600). The method, boiled down: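 Seeded cells (4000/well) settle 5 h before compound addition. Plates then incubate 16 h at 37C, receive FRET substrate for 2 h, and finally CellTiter-Glo, with luminescence measured after a 30 min room-temperature incubation.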

Test [8] can be described thus: TOX21_p53_BLA_p3_viability: Viability Assessment in the Tox21 HCT-116 p53 Agonism Beta-lactamase Assay, Phase 3 (AID 2283593).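 Note: cells exposed to compound for 16 h before reading.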 The method, boiled down: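 Cellular ATP was quantified by CellTiter-Glo luminescence, read after 30 min at room temperature. Beforehand, HCT116 cells (4000/well) received compound 5 h post-seeding, 217-fold diluted from DMSO, then incubated 16 h at 37C.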

Several values for one entry are separate records, joined by “and”; a condition that tells them apart may be missing. Identical values can stand only once. Inconclusive results are not listed. Where a structure was tested more than once in an assay, its records may differ in their call. Activity calls are given as the source filed them. Rule for the calls: active = hit-call score of the fitted dose curve at least 0.9, where 1 is the maximum; inconclusive = response in the unintended direction; inactive = score below 0.9.

With `CNNCc1ccc(C(=O)NC(C)C)cc1`, the outcome in test [1], in test [2], in test [3], in test [4], in test [5] and in test [6] was inactive. The call in test [7] was inactive.
As to `CCCC=O`, the call in test [1], in test [2], in test [5], in test [6] and in test [7] was inactive.
Take `O=C1OC2(c3ccccc31)c1cc(I)c(O)c(I)c1Oc1c2cc(I)c(O)c1I`: the compound was called inactive in test [1], in test [8], in test [4], in test [5], in test [6] and in test [7]. For the same compound, the AC50 in test [4] was 87.3 µM (active); in test [5], 58.1 µM (active); in test [6] it was 83 µM (active).
Consider `CC(O)COc1ccccc1` (stereo unspecified), for which the result in test [1], in test [2], in test [3], in test [8], in test [4] and in test [6] was inactive. For the same compound, the result in test [7] was inactive.
On to `NS(=O)(=O)O`, for which the compound was classed as inactive in test [1], in test [2], in test [4], in test [6] and in test [7].
With `Cc1ccc(C)c(S(=O)(=O)O)c1`, the compound was called inactive in test [1], in test [2], in test [4], in test [5] and in test [7].
As to `O=S(=O)(O)c1ccc2cc(O)ccc2c1`, the outcome in test [1], in test [2], in test [3], in test [4], in test [5] and in test [6] was inactive. Besides, the compound was classed as inactive in test [7].
Consider `Nc1ccc(O)c(C(=O)O)c1`, for which the outcome in test [1], in test [2], in test [4], in test [5], in test [6] and in test [7] was inactive. Also, the AC50 in test [6] was 71.9 µM (active).
Turning to `Cc1ccc(C(=O)c2ccccc2)cc1`, the result in test [1], in test [4], in test [5] and in test [6] was inactive.
As for `CC(C)(O)C(=O)c1ccccc1`, the compound was classed as inactive in test [1] and in test [7].
`C=CC(C)(CCC=C(C)C)OC(C)=O` (stereo unspecified): the result in test [3], in test [4], in test [5] and in test [6] was inactive.
Turning to `CC=O`, the compound was called inactive in test [1]. In addition, the AC50 in test [8] is 86.1 µM (active); in test [4], 2.37 µM (active); in test [5], 47.9 µM (active); in test [6], 30.3 µM (active); in test [7] it was 74.4 µM (active).
Regarding `CC(C)(C)c1ccc(CCC=O)cc1`, the outcome in test [1], in test [4] and in test [6] was inactive.
Regarding `O=C(NO)c1ccccc1`, the compound was called inactive in test [1], in test [4], in test [5], in test [6] and in test [7].
`CCCCCCCCCCCCOC(=O)c1cc(O)c(O)c(O)c1`: the AC50 is 21.7 µM (active) and 28.2 µM (active) in test [2]; 49.2 µM (active) and 77.1 µM (active) in test [8]; 57.6 µM (active) and 81.5 µM (active) in test [4]; 46.1 µM (active) and 30.9 µM (active) in test [5]; 48.3 µM (active) and 77 µM (active) in test [6]; 41.2 µM (active) and 78.9 µM (active) in test [7].
Take `Cc1cc(=O)oc2cc(O)ccc12`: the compound was called inactive in test [1], in test [8], in test [4], in test [5], in test [6] and in test [7]. Further, the AC50 in test [6] is 65 µM (active) and 38.4 µM (active).
Take `COCN(COC)c1nc(N(COC)COC)nc(N(COC)COC)n1`: the outcome in test [4], in test [5], in test [6] and in test [7] was inactive.
In the case of `CC(C)(C)C1CCCCC1O` (stereo unspecified), the compound was classed as inactive in test [1], in test [5] and in test [6].
For `C[C@]12CC[C@@H]3c4ccc(O)cc4CC[C@H]3[C@@H]1C[C@@H](O)[C@@H]2O`, the compound was called inactive in test [1], in test [8], in test [4], in test [5], in test [6] and in test [7].
`CCC(=O)O`: the outcome in test [1], in test [4] and in test [6] was inactive.
Regarding `Oc1ccc(Cc2ccccc2O)cc1`, the compound was classed as inactive in test [1], in test [4], in test [5] and in test [6].
Take `OCC1CCC(CO)CC1` (stereo unspecified): the outcome in test [1], in test [5], in test [6] and in test [7] was inactive.
As for `CCC(=O)C=Cc1ccc(OC)cc1`, the result in test [4], in test [5], in test [6] and in test [7] was inactive.
As to `CC1=NN(c2ccccc2)C(=O)C1`, the result in test [3], in test [8], in test [4], in test [5], in test [6] and in test [7] was inactive.
For `CCCCCCC(C)(C)C(=O)O`, the result in test [4] and in test [6] was inactive.
Consider `CCOCCOCC`, for which the outcome in test [4], in test [5], in test [6] and in test [7] was inactive.
`CCOC(C)=O`: the result in test [3], in test [4], in test [5], in test [6] and in test [7] was inactive.
Consider `Cc1cc(C(C)(C)C)c(O)c(C(C)(C)C)c1`, for which the call in test [2], in test [8], in test [4], in test [5], in test [6] and in test [7] was inactive.
Consider `Nc1cc(Cl)c(-c2cc(Cl)c(N)cc2Cl)cc1Cl`, for which the result in test [1] was inactive. Besides, the AC50 in test [8] is 70.8 µM (active) and 63.8 µM (active); in test [4], 86.4 µM (active) and 84.5 µM (active); in test [5], 40.7 µM (active) and 29.6 µM (active); in test [6], 85.2 µM (active) and 85.6 µM (active); in test [7], 71.8 µM (active) and 61.9 µM (active).
On to `O=C(O)c1cccc(C(=O)O)n1`, for which the outcome in test [3], in test [4], in test [6] and in test [7] was inactive.
Consider `CCCCCCCCCCCCCCCC(=O)OC`, for which the compound was called inactive in test [1] and in test [5].
With `CCCCCCCCCCCC[N+](C)(C)CCCCCCCCCCCC`, the AC50 in test [1] is 62.4 µM (active); in test [8] it was 50.7 µM (active); in test [4] it was 66.5 µM (active); in test [5], 46.1 µM (active); in test [6], 56.6 µM (active); in test [7], 37 µM (active).
Consider `Oc1c(Cl)cc(Cl)cc1Sc1cc(Cl)cc(Cl)c1O`, for which the AC50 in test [1] was 41.5 µM (active); in test [7], 82 µM (active) and 85.7 µM (active). Further, in test [7], the outcome was inactive.
`CCCCCCCCCCCCCCCCCC[N+](C)(C)Cc1ccccc1`: the AC50 was 29 µM (active) in test [1], 60.6 µM (active) in test [4], 38.1 µM (active) in test [5] and 15 µM (active) in test [7]. Further, in test [6], the outcome was inactive.
Turning to `Cc1ccc(S(=O)(=O)O)cc1`, the compound was called inactive in test [1], in test [5] and in test [7].
Consider `O=C1OC(=O)c2cc(-c3ccc4c(c3)C(=O)OC4=O)ccc21`, for which the compound was classed as inactive in test [1], in test [8], in test [4], in test [5], in test [6] and in test [7].
Take `O=c1cc(-c2ccccc2)oc2ccc3ccccc3c12`: the result in test [1], in test [4], in test [5], in test [6] and in test [7] was inactive.
As for `NC(=NCCCCCCN=C(N)/N=C(\N)Nc1ccc(Cl)cc1)/N=C(\N)Nc1ccc(Cl)cc1`, the AC50 is 31.6 µM (active) in test [1], 72.6 µM (active) [middle of 4 runs] in test [4] and 79.6 µM (active) [middle of 4 runs] in test [6]. Besides, the outcome in test [4] and in test [6] was inactive.
Turning to `O=C(c1cc(O)c(O)c(O)c1)c1ccc(O)c(O)c1O`, the compound was called inactive in test [2], in test [5] and in test [7]. Besides, the AC50 is 59.5 µM (active) and 61.8 µM (active) in test [3]; 60.9 µM (active) and 84.5 µM (active) in test [4]; 86.8 µM (active) and 74.6 µM (active) in test [6].
For `CC(C)C=O`, the result in test [1], in test [5], in test [6] and in test [7] was inactive.
On to `NCc1cccc(CN)c1`, for which the compound was classed as inactive in test [1], in test [4], in test [5] and in test [7].
In the case of `CCCCCCCCC1CCC(=O)O1` (stereo unspecified), the result in test [1], in test [4], in test [6] and in test [7] was inactive.
Regarding `CCCCCCc1ccc(N)cc1`, the compound was classed as inactive in test [1], in test [4], in test [5], in test [6] and in test [7].
For `Clc1ccc(Nc2nnc(Cc3ccncc3)c3ccccc23)cc1`, the compound was classed as inactive in test [1], in test [4] and in test [6].

Broadly, the AC50 is the concentration at which the activity in the assay is half-maximal.

The record behind these values is PubChem BioAssay (EPA / NIEHS).
